In PubChem BioAssay AID485317 (Broad Institute, 2010):
Out of some 290,000 compounds screened, about 11,000 (3.8%) were called active.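 The calls were made as follows: active = mean replicate inhibition above about 79%, with every replicate also reaching it (limit read from the data); inconclusive = only one of the two criteria met; inactive = mean below limit and not every replicate reaching it.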 Only a selection was taken, and actives are over-represented in it overall.

These compounds were tested against FAD-linked sulfhydryl oxidase ALR (Homo sapiens) (UniProt P55789) (assay: ALR-catalysed DTT oxidation blockers – biochemical, H2O2 detection, HRP-luminol luminescence, single point, primary screen (AID 485317)). Details: purified ALR, active compounds read high, concentration not given here.
FAD-linked sulfhydryl oxidase ALR (Homo sapiens), sequence (P55789 whole entry, looked up): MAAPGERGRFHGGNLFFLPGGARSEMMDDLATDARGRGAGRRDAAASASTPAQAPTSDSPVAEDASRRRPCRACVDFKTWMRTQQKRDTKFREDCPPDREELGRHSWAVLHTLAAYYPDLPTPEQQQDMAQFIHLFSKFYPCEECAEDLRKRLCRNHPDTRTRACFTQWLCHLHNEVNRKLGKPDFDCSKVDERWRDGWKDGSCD

inhibition, inactive:
COc1ccc2[nH]c(=S)cc(C)c2c1 -27.6%
COc1ccc(C(=O)NCC(=O)N/N=C/c2ccc([N+](=O)[O-])o2)cc1OC -60.3%
N#Cc1c(-c2ccc(F)cc2)nc(-c2ccccc2)[nH]c1=O 47.4%
O=C(CN1CCN(c2ccc(Cl)cc2)CC1)c1ccccc1 4.7%
CCCSc1ccc([C@H]2N[C@@](Cc3ccccc3)(C(=O)OC)[C@H]3C(=O)N(C)C(=O)[C@@H]23)cc1 4.44%
COc1ccc(C(=O)C(C)OC(=O)c2cccc(S(=O)(=O)Nc3c(C)n(C)n(-c4ccccc4)c3=O)c2)cc1 (centres undefined) -0.831%
C=CCC[C@@H](Cc1ccc(F)cc1)C(=O)OC[C@@H](C)NC(=O)[C@H](CC=C)CC(=O)N(CCO)Cc1ccccc1 -10.3%
Cc1ccc(S(=O)(=O)NCC(=O)N2CCN(c3ccccn3)CC2)cc1 3.32%
COc1cc(/C=C(\C#N)c2nc3c(s2)CC(C)CC3)ccc1O (centres undefined) 70%
COC(=O)c1c(-c2ccsc2)oc2ccc(-c3cc(OC)c(OC)c(OC)c3)cc12 -1.82%
Cc1cccc(CSc2nnc(C)c(=O)n2N)c1 -4.99%
CCc1nnc(NS(=O)(=O)c2ccc(N=Cc3c(C)[nH]n(-c4ccc(C)cc4)c3=O)cc2)s1 63.1%
C=CCNC(=O)CSc1nc2scc(-c3ccco3)c2c(=O)n1CC=C -0.872%
O=C(CNS(=O)(=O)c1ccc2c(c1)OCCCO2)N1CCN(c2ccc(F)cc2)CC1 3.71%
COc1ccc(NS(=O)(=O)c2cc(NC(=O)c3ccc(S(=O)(=O)N(C)C)cc3)ccc2N2CCOCC2)cc1 0.706%
O=C(NCc1ccncc1)c1ccc(NS(=O)(=O)c2cccc([N+](=O)[O-])c2)cc1 -17.6%
CCn1nc(C(=O)NNC(=O)C2CSC3(C)CCC(=O)N23)c2ccccc2c1=O (centres undefined) -0.847%
CCC(=O)c1cc(F)ccc1OCC(=O)Nc1ccc2c(c1)OCCO2 -1.15%
O=C(OCC(=O)N1CCCCCC1)c1ccc(Br)c(S(=O)(=O)N2CCOCC2)c1 -8.29%
CN(C)CC(O)COc1ccc(C(C)(C)c2ccc(OCC(O)CN(C)C)cc2)cc1 (centres undefined) -9.59%
CC1CC1C(=O)OCC(=O)Nc1cccc(F)c1 (centres undefined) -3.36%
COc1ccc(/C=C/C(=O)c2ccc(OC)cc2O)cc1 -17.6%
CCCc1cc(-c2n[nH]c(=S)n2Cc2ccccc2)cs1 49.7%
CCC(C)c1ccccc1N1CC(C(=O)N2CCN(S(=O)(=O)c3ccc(F)cc3)CC2)CC1=O (centres undefined) 1.3%
COc1cc(OC)cc(C(=O)NCC(=O)OCC(=O)NC(C)CCc2ccccc2)c1 (centres undefined) -4.51%
Cc1nnc(SCC2=C(C(=O)O)N3C(=O)C(NC(=O)Cn4nc(C)c(Cl)c4C)C3SC2)s1 (centres undefined) -10.4%
O=c1c2ccccc2ncn1/N=C/c1ccccc1 -10.9%
Cc1cc(NC(=O)CSCC(=O)NC(C)c2ccccc2)no1 (centres undefined) -11.9%
COc1ccc(S(=O)(=O)N2CCN(c3cnccn3)CC2)cc1 -0.305%
COc1ccccc1N1CCC(N2CCN(CC(C)(C)C)C(CCO)C2)CC1 (centres undefined) 21.8%
Cc1ccc(S(=O)(=O)NC(C)C(=O)NCc2ccc(Cl)cc2)cc1 (centres undefined) 10.6%
O=c1[nH]nc(CSCc2ccccc2Cl)[nH]1 -8.43%
CC1(c2nnc(Cc3ccccc3)o2)CC(c2ccccc2F)=NO1 (centres undefined) 1.62%
O=c1[nH]c(/C=C/c2cccc(Br)c2)nc2ccccc12 -2.23%
Cc1ccccc1-c1cc(C(=O)NCc2cccs2)n(CC2CC(c3cccnc3)=NO2)n1 (centres undefined) 8.05%
CCOc1ccc(NS(=O)(=O)c2ccc(C(=O)NCC(c3ccccc3OC)N3CCCC3)cc2)cc1 (centres undefined) 0.447%
COc1ccc(C)cc1NC(=O)Nc1ccccc1SC -2.74%
Cc1nnc(NC(=O)CSc2nc(C3CCCCC3)nc3ccccc23)s1 -39.6%
COCC(=O)N=Nc1c(O)[nH]c2ccccc12 -3.07%
CCN(CC(=O)Nc1ccc(OC)cc1)C(=O)c1ccc(=O)n(Cc2ccccc2)n1 0.415%
Cc1ccc(CN2CCN(c3ccccc3Cl)CC2)o1 2%
COc1ccc(-c2cc(=O)c3c(O)cc(O[C@@H]4O[C@H](CO[C@@H]5O[C@@H](C)[C@H](O)[C@@H](O)[C@H]5O)[C@@H](O)[C@H](O)[C@H]4O)cc3o2)cc1O 2.46%
CCOC(=O)[C@H]1[C@H]2COc3ccc(C)cc3[C@@H]2N2C(=O)CN(Cc3ccc(F)cc3)C(=O)[C@@]12C -13.6%
Cc1cc(=O)[nH]c(SCc2ccc(Cl)cc2)n1 -9.56%
CC1C(=O)N2CCCc3cc(S(=O)(=O)NCc4ccc(F)cc4)cc1c32 (centres undefined) 2.55%
O=C(COC(=O)/C=C/c1ccc(Br)o1)Nc1cccc(S(=O)(=O)N2CCOCC2)c1 -1.78%
CCCCn1c(N)c(N(CC(C)C)C(=O)c2cccc(S(=O)(=O)N3CC(C)OC(C)C3)c2)c(=O)[nH]c1=O (centres undefined) -2.1%
COc1ccccc1C(=O)Nc1ccc(OCC(=O)N2CCCCC2)cc1 2.28%
COc1cc(-c2n[nH]c(=S)n2Cc2ccccc2)cc(OC)c1OC 68.8%
CCCCn1c(N)c(N(CCOC)C(=O)CSCC(=O)Nc2cccc(C)c2)c(=O)[nH]c1=O 6.91%
CCc1ccc(Nc2n[n+](-c3ccccc3)c(-c3cccc(Cl)c3Cl)s2)cc1 -4.3%
NS(=O)(=O)c1ccc(CNC(=O)c2cccc(S(=O)(=O)N3CCc4ccccc43)c2)cc1 -5.92%
CCOc1cc(C(=O)Nc2ccc(S(=O)(=O)Nc3cnc4ccccc4n3)cc2)cc(OCC)c1OCC 27.5%
CCN(CC(=O)Nc1ccc(OC)cc1)C(=O)c1ccc(Cl)c(S(=O)(=O)N2CCCC2)c1 -0.437%
Cc1ccc(C(c2sc3nc(C)nn3c2O)N2CCN(c3ccc(F)cc3)CC2)cc1 (centres undefined) 2.24%
COc1cc(NC(=O)CSC(=S)N2CCCC2)c(OC)cc1Cl -2.05%
COc1ccc(CNC(=O)COC(=O)CCS(=O)(=O)c2ccc(C)cc2)cc1OC 2.97%
N#CC1(NC(=O)COC(=O)Cc2n[nH]c(=O)c3ccccc23)CCCCC1 -18.6%
CCCCn1c(N)c(N(CCOC)C(=O)c2cccc(S(=O)(=O)N3CCCCC3)c2)c(=O)[nH]c1=O -6.18%
CCc1nnc(NC(=O)c2cc(S(=O)(=O)N3CCCCC3)ccc2C)s1 -5.04%
C=Cn1c(C(=O)O)ccc1-c1ccc(OC)cc1 6.07%
O=C(COC(=O)c1ccc2c(c1)OCCO2)NCc1ccccc1Cl 1.29%
COc1ccc(NC(=O)CN(C)C(=O)c2cc(-c3ccc(C)o3)nc3ccccc23)cc1 -3.77%
COc1cc(C(=O)NCC(c2ccco2)N2CCCC2)ccc1OCc1ccccc1 (centres undefined) -2.39%
COc1cc(-c2c(-c3ccc4c(c3)OCO4)noc2C)ccc1F 3.17%
CN(c1ccccc1)S(=O)(=O)c1ccc(C(=O)N2CCN(c3ccccc3Cl)CC2)cc1 -8.17%
CC(=O)Nc1ccc(NC(=O)C(NS(=O)(=O)c2ccc3c(c2)OCCO3)C(C)C)cc1 (centres undefined) 1.95%
O=C(CSc1nnc(-c2cccs2)n1Cc1ccco1)c1ccc2c(c1)OCO2 0.1%
CCOC(=O)C1=C(COC(=O)[C@H](C)NS(=O)(=O)c2ccccc2F)NC(=O)NC1C (some centres undefined) -1.62%
Cc1ccc(N2C(=O)N3[C@@H]4c5ccccc5OC[C@@H]4[C@@H](c4ccccc4)[C@@]3(C)C2=O)cc1 3%
CO/N=C(\C(=O)N[C@@H]1C(=O)N2C(C(=O)O)=C(COC(C)=O)CS[C@H]12)c1csc(N)n1 (stereo in doubt) -8.83%
CC(=O)NC(CC(=O)Nc1ccc(S(=O)(=O)N2CCOCC2)cc1)c1ccccc1 (centres undefined) -5.33%
O=C(c1cc(-c2ccc(Cl)cc2)on1)N1CCN(c2ccccc2)CC1 4.35%
COc1cc(OC)cc(C(=O)NNC(=O)CNC(=O)c2ccc(Br)o2)c1 7.85%
C[C@H](CO)N1C[C@H](C)[C@H](CN(C)C(=O)Nc2ccc(C(F)(F)F)cc2)Oc2c(NC(=O)c3ccncc3)cccc2C1=O -1.8%

inhibition, active:
CC[N+](C)(CC)CCC[n+]1c(-c2ccccc2)c2cc(N)ccc2c2ccc(N)cc21 90.7%
COc1ccccc1NC(=O)CCN1CCN(c2ccc(Cl)cc2)CC1 89.1%
Oc1ccccc1N1CCN(C(=S)NCc2ccccc2)CC1 96.4%
S=c1[nH]nc2c3c4c(sc3ncn12)CCCC4 97.9%
COc1ccc2[nH]c(C(=O)N/N=C/c3cc(OC)c(OC)c(OC)c3)cc2c1 90.9%
CC(=O)Oc1cccc(N2C(=O)CC(Nc3ccc(N4CCOCC4)cc3)C2=O)c1 (centres undefined) 97.2%
O=c1oc(-c2ccco2)nc2sc3c(c12)CCCCC3 88.4%
Cc1ccc2nc(-c3ccccc3)cc(C(=O)O)c2c1 89.7%
COc1ccc(-c2nnc(SC(=O)N3c4ccccc4Sc4ccccc43)o2)cc1 94.9%
Cc1cc(-c2n[nH]c(=S)n2-c2ccc(C)c(C)c2)no1 96%
Cc1ccc(NCc2n[nH]c(=S)n2-c2ccccc2)cc1Cl 88.3%
COC1=C/C(=C/c2c(N)n3nc(CC(=O)N4CCOCC4)sc3nc2=O)C=CC1=O 99.1%
Cc1ccc(N=C2NC(=O)/C(=C/C=C/c3ccco3)S2)cc1C 88.6%
CC(=O)c1ccc(-c2nnc(CCC(=O)N(C)Cc3cnc4ccccn34)o2)s1 96.1%
OCC(O)CN(c1ccccc1)c1ccccc1 (centres undefined) 99%
S=C(NN=C1CCN(Cc2ccccc2)CC1)NC1CCCCC1 94.2%
COc1ccc(Nc2cc(Cl)ccc2C(=O)O)cn1 98.7%
C=CCC(NCCCO)c1cccc(OC)c1OC (centres undefined) 99.7%
Cc1cc(C(=O)CC#N)c(C)n1CC(F)(F)F 94.8%
